Data: PubChem BioAssay (NCATS)
Inconclusive results are not listed. The source made the active and inactive calls. Unless noted, calls follow the shape of the dose curve; as a rule, active = well fitted inhibition curve with a large enough effect; inconclusive = small, poorly fitted or top-dose-only effect; inactive = flat fitted curve, though single readings scatter.

Tests used:
CRL-7250 = normal cell line; assay: qHTS assay to identify novel small-molecules to repurpose for Merkel cell carcinoma treatment (AID 1296009); settings: MCC and control cell lines, CellTiter-Glo viability, 72 h; series mostly up to 92 µM; also: nearly all actives have a fitted effect of over 60% in size
Outline: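 qHTS format: cells treated with library compounds in DMSO across 8 (NPC) or 11 (MIPE) concentrations. Readout after 72 hr at 37 degree celsius was CellTiter-Glo luminescence.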

[1] = qHTS for Inhibitors of the Functional Ribonucleoprotein Complex (vRNP) of Lassa (LASV) Arenavirus: LASV Primary Screen - GLuc reporter signal (AID 1347082; calls by dose curve; tested in HEK293 reporter line; also: % is scaled to controls: 0 for no effect and ±100 for the full control effect; nearly all actives have a fitted effect of over 60% in size)
[2] = qHTS for Inhibitors of the Functional Ribonucleoprotein Complex (vRNP) of Lassa (LASV) Arenavirus: Viability assay - alamar blue signal for LASV Primary Screen (AID 1347083; calls by dose curve; tested in HEK293 reporter line; also: % is scaled to controls: 0 for no effect and ±100 for the full control effect; nearly all actives have a fitted effect of over 80% in size)
[3] = qHTS for Inhibitors of the Functional Ribonucleoprotein Complex (vRNP) of Lymphocytic Choriomeningitis Arenaviruses (LCMV): Viability assay - alamar blue signal for LCMV Primary Screen (AID 1347085; calls by dose curve; tested in HEK293 reporter line; also: % is scaled to controls: 0 for no effect and ±100 for the full control effect; nearly all actives have a fitted effect of over 80% in size)
[4] = target: Nucleoprotein (Lymphocytic choriomeningitis virus (strain Armstrong)) (UniProt P09992); assay: qHTS for Inhibitors of the Functional Ribonucleoprotein Complex (vRNP) of Lymphocytic Choriomeningitis Arenaviruses (LCMV): LCMV Primary Screen - GLuc reporter signal (AID 1347086; calls by dose curve; also: % is scaled to controls: 0 for no effect and ±100 for the full control effect; nearly all actives have a fitted effect of over 70% in size)
Sequence of Nucleoprotein (Lymphocytic choriomeningitis virus (strain Armstrong)) (P09992 whole entry, looked up): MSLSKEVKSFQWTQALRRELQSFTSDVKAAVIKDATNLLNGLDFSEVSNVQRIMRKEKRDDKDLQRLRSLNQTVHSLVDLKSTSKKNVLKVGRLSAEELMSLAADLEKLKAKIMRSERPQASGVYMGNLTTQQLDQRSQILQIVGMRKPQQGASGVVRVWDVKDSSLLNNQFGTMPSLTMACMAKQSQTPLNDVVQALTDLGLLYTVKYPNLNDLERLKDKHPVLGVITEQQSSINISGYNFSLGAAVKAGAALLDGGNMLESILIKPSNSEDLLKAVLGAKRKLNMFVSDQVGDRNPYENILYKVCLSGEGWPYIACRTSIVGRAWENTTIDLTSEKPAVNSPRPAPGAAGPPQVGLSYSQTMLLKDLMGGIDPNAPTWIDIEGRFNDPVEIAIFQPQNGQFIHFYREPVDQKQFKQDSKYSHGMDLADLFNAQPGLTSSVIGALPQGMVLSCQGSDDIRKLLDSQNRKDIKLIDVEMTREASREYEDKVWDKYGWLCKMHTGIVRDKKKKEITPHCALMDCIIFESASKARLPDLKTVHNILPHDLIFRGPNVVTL

CC(C)C1CCC(C(=O)N[C@@H](Cc2ccccc2)C(=O)O)CC1 (some centres undefined)
inactive: Potency (CRL-7250)

CC(=O)OCC1=C[C@H](O)[C@@H]2C(C(=O)O)=CO[C@@H](O[C@@H]3O[C@H](CO)[C@@H](O)[C@H](O)[C@H]3O)[C@H]12
inactive: Potency (CRL-7250)

CN(C)c1nc(Cc2ccc(NC(=O)c3ccc(C(F)(F)F)cc3)cc2)nc(N(C)C)c1CC(=O)O
inactive: Potency [1] | Potency [2] | Potency [3] | Potency [4] | Potency (CRL-7250)

C=CC(C)(O)CC/C=C(\C)C(=O)O[C@@H]1[C@@H](O)[C@H](OC(C)(C=C)CC/C=C(\C)C(=O)O)O[C@H](CO)[C@H]1OC(=O)/C(C)=C/CCC(C)(O)C=C (some centres undefined)
inactive: Potency (CRL-7250)

CN(C1CCc2c(c3ccccc3n2CC(=O)O)C1)S(=O)(=O)c1ccc(F)cc1 (centres undefined)
inactive: Potency [1] | Potency [2] | Potency [3] | Potency [4] | Potency (CRL-7250)

CC(C)(Cc1ccc2ccccc2c1)NC[C@@H](O)COc1cccc(Cl)c1C#N
inactive: Potency [1] | Potency [2] | Potency [3] | Potency [4] | Potency (CRL-7250)

CC(/C=C/[C@]1(O)[C@@]2(C)CO[C@@]1(C)C[C@@H](O)C2)=C\C(=O)O[C@@H]1O[C@H](CO)[C@@H](O)[C@H](O)[C@H]1O
inactive: Potency (CRL-7250)

CNC[C@@H](O)[C@@H](O)[C@H](O)[C@H](O)CO
inactive: Potency [1] | Potency [2] | Potency [3] | Potency [4] | Potency (CRL-7250)

CC(=O)C1=C(O)C=C2Oc3c(C(C)=O)c(O)c(C)c(O)c3C2(C)C1=O (centres undefined)
inactive: Potency [1] | Potency [2] | Potency [3] | Potency [4] | Potency (CRL-7250)

CN(C)CCC=C1c2ccccc2COc2ccc(CC(=O)O)cc21
inactive: Potency [1] | Potency [2] | Potency [3] | Potency [4] | Potency (CRL-7250)

C=C[C@@H]1CN2CCC1C[C@@H]2C(O)c1ccnc2ccc(OC)cc12 (some centres undefined)
inactive: Potency [1] | Potency [2] | Potency [3] | Potency [4] | Potency (CRL-7250)

CCOC(=O)N1CCN([N+]([O-])=NOc2cc(ON=[N+]([O-])N3CCN(C(=O)OCC)CC3)c([N+](=O)[O-])cc2[N+](=O)[O-])CC1
inactive: Potency [1] | Potency [2] | Potency [3] | Potency [4] | Potency (CRL-7250)

O=C(O)CCc1cc2ccoc2cc1O[C@@H]1O[C@H](CO)[C@@H](O)[C@H](O)[C@H]1O
inactive: Potency (CRL-7250)

CC1C2=CC(=O)OC2(O)CC2C1C(O)CC1C(C)(CO)CCCC21C (centres undefined)
inactive: Potency (CRL-7250)

CCOC(=O)O[C@]1(C(=O)OCCl)CC[C@@H]2[C@H]3CCC4=CC(=O)C=C[C@]4(C)[C@@H]3[C@@H](O)C[C@@]21C
inactive: Potency [1] | Potency [2] | Potency [3] | Potency [4] | Potency (CRL-7250)

CO[C@H]1c2cc(C(C)C)c(O)c(O)c2[C@@]23CCCC(C)(C)C2[C@@H]1OC3=O (some centres undefined)
inactive: Potency (CRL-7250)

CCNC(=O)Nc1ccc(Oc2ncnc(N)c2C=NOC)cc1Cl
inactive: Potency [1] | Potency [2] | Potency [3] | Potency [4] | Potency (CRL-7250)

COC(=O)[C@@H]1[C@H]2C[C@@H]3c4[nH]c5ccccc5c4CCN3C[C@@H]2CC[C@@H]1O
inactive: Potency [1] | Potency [2] | Potency [3] | Potency [4] | Potency (CRL-7250)

COc1cc(/C=C/C(=O)OC2CC3CCC2(C)C3(C)C)ccc1O (centres undefined)
inactive: Potency [1] | Potency [2] | Potency [3] | Potency [4] | Potency (CRL-7250)

CN(C)c1ccccc1CN1CCCN(Cc2ccccc2N(C)C)C1c1ccncc1
inactive: Potency [1] | Potency [2] | Potency (CRL-7250)

NC(Cc1c[nH]c2ccccc12)C(=O)NC(CCC(=O)O)C(=O)O (centres undefined)
inactive: Potency (CRL-7250)

CN[C@@H]1[C@@H](O)[C@@H](O[C@@H]2[C@@H](O)[C@H](O[C@H]3O[C@H](CN)[C@@H](O)[C@H](O)[C@@H]3O)[C@@H](N)C[C@@H]2NC(=O)[C@@H](O)CN)OC[C@]1(C)O
inactive: Potency [1] | Potency [2] | Potency [3] | Potency [4] | Potency (CRL-7250)

C[C@@H]1CC[C@]2(C(=O)OC3OC(CO)C(O)C(O)C3O)CC[C@]3(C)C(=CCC4[C@@]5(C)CC[C@H](O)[C@](C)(C(=O)O)C5CC[C@]43C)C2[C@]1(C)O (some centres undefined)
inactive: Potency (CRL-7250)

CCC/C=C/C(=O)O[C@H]1CC(C)(C)CC2[C@@]13[C@H](O)C[C@]1(C)[C@@]2(CCC2[C@@]4(C)CC[C@H](O[C@@H]5O[C@H](C(=O)O)[C@@H](O)[C@H](O[C@@H]6O[C@H](CO)[C@H](O)[C@H](O)[C@H]6O[C@@H]6O[C@@H](C)[C@H](O)[C@@H](O)[C@H]6O[C@@H]6OC[C@](O)(CO)[C@H]6O)[C@H]5O[C@@H]5O[C@H](CO)[C@H](O)[C@H](O)[C@H]5O)C(C)(C)C4CC[C@]21C)O[C@H]3O (some centres undefined)
inactive: outcome (CRL-7250) inactive [at 9.27 µM]

COc1ccc(-c2coc3cc(O)ccc3c2=O)cc1
inactive: Potency [1] | Potency [2] | Potency [3] | Potency [4] | Potency (CRL-7250)

CC(C)(C)[C@H](NC(=O)c1ccc(N)c(Cl)c1)C(=O)N1CCC[C@@H]1C(=O)N[C@H](C#N)CC(=O)O
inactive: activity change, negative = inhibition [1] -4.12% [at 5.82 µM] | activity change, negative = reduced viability [2] 2.61% [at 5.82 µM] | activity change, negative = lower viability [3] 8.73% [at 5.82 µM] | activity change, negative = inhibition [4] 63.3% [at 5.82 µM] | outcome (CRL-7250) inactive [at 4.96 µM]

C[C@H](NC(c1cccc(C[P+](=O)O)c1)[C@H](C)O)c1ccc(Cl)c(Cl)c1 (some centres undefined)
inactive: Potency (CRL-7250)
